The whole screen tested about 190,000 compounds, of which about 930 (0.49%) were called active. The list shows a part of the results. Entries with a potency or affinity are not part of this list. A number with no mark means an inactive call.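 The calls were made as follows: active = z-score of insulin promoter reporter brightness in nuclei below -3 at 5 µM, with at least 500 cells counted; inconclusive = wells with under 500 cells, flagged as toxic or sparse; inactive = the rest.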

The assay is described as follows: insulin promoter down-regulators in MIN6 cells, imaging, high-content screening, mouse beta cells (AID 1628). The following applies: MIN6 insulin promoter GFP reporter, at 5 µM, hits give low values.
Turning to `Cc1nc2ccccc2nc1N/N=C/c1ccc(O)cc1O`, the z-score was -3.3 (active). In the case of `Nc1ncnc2c1ncn2CCOc1ccccc1` it was -4.5 (active). For `CCCOC(=O)CSc1nnc(-c2ccc(Cl)cc2Cl)o1`, the z-score was -1.15. With `COc1ccccc1CC(=O)NC1CC(C)(C)NC(C)(C)C1` the figure was 3.65; with `Cn1c(=O)c(NCCO)c2c3c(cccc31)C(=O)c1ccccc1-2`, 13.6. Turning to `COc1ccc(Nc2ncnc3c2cnn3Cc2ccccc2)cc1OC`, the z-score is -4.71 (active). On to `Cc1ccccc1SCc1noc(C(=O)NC(C)C)c1C(=O)O`, for which the z-score was 3.02. `Nc1c(C(=O)N/N=C/c2cccnc2)oc2nc(-c3ccccc3)cc(-c3ccco3)c12`: the z-score was 4.08.

For the compound `CCc1nc(C)cn1S(=O)(=O)c1cc(OC)c(C)cc1C`, the z-score is -4.29 (active).

Consider `CCOC(=O)c1c2c3c(c(Cl)ccc3[nH]c1=O)C(=O)c1ccccc1-2`, for which the z-score was -3.28 (active). On to `COc1ccc2nc(N/C(N)=N/C(=S)Nc3ccccc3)nc(C)c2c1`, for which the z-score is 2.22. Take `CCN1/C(=C/C(C)=C/c2sc3ccccc3[n+]2CC)Sc2ccccc21`: the z-score was -3.52 (active).

For `CCn1ncc(Br)c1C(=O)Nc1sc2c(c1C(N)=O)CCC2`, the z-score was 3.46.

For the compound `N#C/C(=C/c1ccc(N2CCCCC2)o1)C(=O)NCCc1c[nH]c2ccccc12`, the z-score was 17.5.

For the compound `COc1ccc(-c2c[n+](CC(=O)N3c4ccccc4Sc4ccccc43)c3n2CCC3)cc1`, the z-score is -3.33 (active). In the case of `COc1cc(OC)c(-c2c3cc(O)c(=O)cc-3oc3cc(O)c(O)cc23)cc1OC` it was 11.4; in that of `COc1ccc(C2=CC(c3ccc(OC)c(OC)c3)n3nnnc3N2)c(OC)c1` (stereo not given), -3.02 (active); in that of `CCN(CC)S(=O)(=O)c1ccc2oc(C(=O)NCc3ccc(F)cc3)c(C)c2c1`, -4.31 (active). In the case of `CC(C)C(c1nnnn1C1CCCC1)N1CCOCC1` (stereo not given) it was 3.02; in that of `CC(C)Sc1nc(SCC(=O)NCc2ccco2)c2c3c(sc2n1)COC(C)(C)C3`, -3.28 (active). Regarding `CN(C)C(=O)CSc1nnc(-c2cnccn2)n1C`, the z-score was 0.77.

As for `COc1ccc(-c2[nH]ncc2CN(C)Cc2ccccn2)c(OC)c1`, the z-score was -4.89 (active). For the compound `COc1cccc(CN2CCN(C3CCN(c4cccc(C)c4C)CC3)CC2CCO)c1` (stereo not given), the z-score was -8.37 (active). On to `O=C(N/N=C\c1cn(-c2ccccc2)nc1-c1ccccc1)c1ccc(Br)o1`, for which the z-score is 3.24. With `Cc1ccc2c(c1)C(c1ccccc1)N(C(=O)c1cc3ccccc3oc1=O)CC(=O)N2` (stereo not given) the figure was -4.42 (active). As to `O=C(c1ccc2c(c1)OCO2)N1CCc2ccccc2C1`, the z-score is -0.76. In the case of `COC(=O)c1cc(NC(=O)c2ccccc2)c(=O)oc1/C=C/Nc1ccc(Oc2ccccc2)cc1` it was 10.8; in that of `Cc1nnc(NC(=O)c2sc3nc(-c4cccs4)cc(C(F)(F)F)c3c2N)s1`, 15.1; in that of `O=C(CCl)N(c1ccccc1)C1CCCCC1`, -5.83 (active).

On to `CC(=O)Oc1cc2cccc(OC(C)=O)c(=O)c2c(OC(C)=O)c1OC(C)=O`, for which the z-score is -0.38. With `CC1CCN(C(=O)c2cc3nc(C4CC4)cc(C(F)(F)F)n3n2)CC1` the figure was -0.53.

With `CCOC(=O)C1C(=O)CC(C)(O)C(C(=O)OCC)C1c1ccccc1` (stereo not given), the z-score is 0.91. For `CCOc1ccc(NC(=S)N2CCC(N(C)CC3CCCO3)CC2)cc1` (stereo not given), the z-score was 3.59. In the case of `O=C(O)C1CC=CCC1C(=O)Nc1ccc(N2CCN(Cc3ccccc3)CC2)cc1` (stereo not given) it was -4.25 (active); in that of `O=C1c2cccc3c(O)ccc(c23)C(=O)N1Cc1ccccc1`, 5.05; in that of `COc1cc(OC)c2c(-c3ccccc3)cc(=O)oc2c1`, -1.04. In the case of `O=S(=O)(c1ccc(Br)cc1)N1CCN(c2cc(-c3ccccc3)nc3ncnn23)CC1` it was -6.61 (active). Take `O=[N+]([O-])c1ccc(/C=C/C2=NN(c3ccccc3)C(c3ccco3)C2)o1` (stereo not given): the z-score was 12.4. Take `Cc1ccn2c(Nc3ccccc3C)c(-c3ccccn3)nc2c1`: the z-score was -3.6 (active). In the case of `N#C/C(=C\c1ccc(N2CCOCC2)o1)C(=O)NCCc1ccccc1` it was 4.72; in that of `CCc1cc2c(CN3CCN(CCO)CC3)cc(=O)oc2cc1O`, 3.59; in that of `S=c1[nH]c2ccc(Cl)cc2[nH]1`, 1.33.

In the case of `Cc1nn(C)cc1N1C(=O)c2cccc3c(N)ccc(c23)C1=O`, the z-score was 5.94.

`COc1ccccc1CNC(=O)COC(=O)c1ccc(S(=O)(=O)N2CCCC2)cc1`: the z-score is -5.2 (active). With `CNC(=O)c1ccc(-c2sc3nc(N4CCOCC4)c4c(c3c2N)CCCC4)o1` the figure was -3.66 (active); with `Brc1ccc(Oc2nsnc2N2CCOCC2)cc1`, 3.88. With `CC(CNC(=O)c1cncc(O)c1)NC(=O)c1cncc(O)c1` (stereo not given), the z-score is 3.21. As to `Cc1csc(SCC(=O)Nc2cccc3nsnc23)n1`, the z-score was -3.34 (active). In the case of `c1ccc(CN2CCN(c3nc(NCc4ccco4)c4ccccc4n3)CC2)cc1` it was -3.17 (active); in that of `Cc1nnc(SCC(=O)c2cc(C)n(-c3ccc4c(c3)OCO4)c2C)s1`, -4.16 (active); in that of `Cc1ccc(C(=O)NN2C(=O)/C(=C/c3cn(C)c4ccccc34)SC2=S)cc1`, 4.98. Take `COc1ccc(-c2cc(C(=O)Nc3cc(S(=O)(=O)N4CCOCC4)ccc3N3CCOCC3)c3ccccc3n2)cc1`: the z-score was -3.45 (active). With `COC(=O)c1ccc(N2C(=O)CC(Sc3n[nH]c(C)n3)C2=O)cc1` (stereo not given) the figure was 1.02; with `CCOc1ccc(NC(=O)C2CCC(C)(C(=O)O)C2(C)C)cc1` (stereo not given), 3.64; with `CCc1ccc2[nH]c(=O)c(CN(Cc3nnnn3C3CCCC3)C3CCCCC3)cc2c1`, -3.09 (active). Turning to `CC1=NN(c2ccccc2)C(=O)C1/C=C1\NC(=S)NC1=O` (stereo not given), the z-score is 3.53. In the case of `COc1ccc(CCNC(=S)Nc2ccc(C)cc2C)cc1` it was -3.98 (active); in that of `COCC(C)n1c(SCC(=O)NC(=O)Nc2ccc3c(c2)OCCO3)nc2ccccc2c1=O` (stereo not given), -4.52 (active). As for `COc1ccc(/C=C2\CC/C(=C\c3ccc(OC)cc3OC)C2=O)c(OC)c1`, the z-score is 5.49. As for `CN1CCN(C(=O)/C(=C\c2cccs2)NC(=O)c2cccs2)CC1`, the z-score is 6.06.

Consider `COc1ccccc1N/C(N)=N/c1nc(C(F)(F)F)cc(=O)[nH]1`, for which the z-score is 3.34. In the case of `O=C(NCCc1csc(-c2ccccc2)n1)c1ccccc1F` it was 4.15. In the case of `O=C(COC(=O)Cn1cnc2ccccc2c1=O)Nc1cc(Cl)ccc1[N+](=O)[O-]` it was -4.27 (active). In the case of `CN(C)S(=O)(=O)c1ccc(N2CCN(S(=O)(=O)c3ccc(F)cc3)CC2)c(Cl)c1` it was -3.39 (active); in that of `CCNc1nc(N2CCCC2)nc(N2CCCC2)n1`, -3.04 (active); in that of `CCOc1cc(C(=O)OCC(=O)NC(C)c2ccccc2)ccc1OCC(=O)N1CCOCC1` (stereo not given), 2.57. With `COc1ccc(OCCC(=O)NC2CCCCC2)cc1`, the z-score was -3.45 (active).

On to `CCCCCCc1cc2cc(-c3nnc(-c4cc(OC)c(OC)c(OC)c4)o3)c(=O)oc2cc1O`, for which the z-score is 9.96.

As to `Cc1cc(Cl)n2nc(C)c(-c3ccc(Cl)cc3)c2n1`, the z-score was -5.26 (active).

Regarding `COCCNC(=S)N/N=C(\C)c1ccc2cc(OC)ccc2c1`, the z-score was 3.43.

On to `CNC(=O)c1c(NC(=O)c2ccc(S(=O)(=O)N3CCCc4ccccc43)cc2)sc2c1CCN(C)C2`, for which the z-score is 8.33. For `CCOC(=O)CC1C(=O)NCCN1c1nc2c(C)cccn2c(=O)c1/C=C1\SC(=S)N(C(C)CC)C1=O` (stereo not given), the z-score is 9.72. Take `Oc1ccc2ccccc2c1N=Nc1ccccn1`: the z-score was -8.6 (active). In the case of `OC1(c2cccc(C(F)(F)F)c2)CCN(c2ncnc3c2[nH]c2ccc(F)cc23)CC1`, the z-score was -4.94 (active).

Turning to `c1ccc(-c2nnc3sc(CN4CCc5ccccc54)cn23)cc1`, the z-score was -0.03. Regarding `Cc1cc(-c2ccccc2)cc(-c2ccccc2)[n+]1C`, the z-score was -5.05 (active). Turning to `Cc1ccc2nc(C(Cl)(Cl)Cl)nc(N/N=C/c3ccncc3)c2c1`, the z-score was 2.39. With `CCCCNc1ccc2c3c(cccc13)C(=O)N(CCCC)C2=O` the figure was 17.1; with `CCN(CC)S(=O)(=O)c1cccc(-c2n[nH]c(=S)n2/N=C/c2ccc(C(=O)OC)cc2)c1`, -4.66 (active); with `CC1CC(C)CN(C(=O)C(NS(=O)(=O)c2ccc3c(c2)oc(=O)n3C)C(C)C)C1` (stereo not given), -5.42 (active). In the case of `CC(C)(C)c1nc(NC(=O)Nc2ccccc2)sc1Br` it was -4.02 (active); in that of `C/C(=N/O)c1ccccn1`, 0.09.

For `CN(C)c1ccc(/C=C2\C(=N)N3C(=NC2=O)Sc2cc(S(C)(=O)=O)ccc23)cc1`, the z-score was 3.93. `CCOC(=O)N1CCN(C(=O)c2cc(S(=O)(=O)N3CCCC3)cn2C)CC1`: the z-score was 3.05.

As for `CCOC(=O)Cn1c(=O)c(-c2cc(Br)ccc2N)nc2ccccc21`, the z-score is 6.82. With `COc1ccccc1NS(=O)(=O)c1cc(NC(=O)c2ccc(=O)[nH]c2)ccc1N1CCOCC1` the figure was -4.48 (active). Turning to `Cc1ccc(CN=Cc2[nH]c3ccc(Br)c(Cl)c3c2O)cc1`, the z-score was 9.43.

Turning to `Cc1ccc(NS(=O)(=O)c2cc([N+](=O)[O-])ccc2N/N=C/c2sc(N3CCOCC3)nc2-c2ccccc2)c(C)c1`, the z-score was 11. Turning to `Cc1ccc(OCC2Cn3c(nc4c3c(=O)n(C)c(=O)n4C)O2)cc1` (stereo not given), the z-score is -6.54 (active). With `CCCCCCc1cc2cc(-c3nnc(-c4ccccc4OC)o3)c(=O)oc2cc1O` the figure was 8.91; with `COc1ccc(OCC(=O)Nc2ccc(S(=O)(=O)Nc3cc(C)nc(C)n3)cc2)cc1`, 3.12.

As for `O=[N+]([O-])c1ccc(N/N=C/c2cn(Cc3ccc(F)cc3)c3ccccc23)nc1`, the z-score is 4.69. In the case of `N#Cc1ccc(CSc2nnc(NC(=O)c3ccc4ncsc4c3)s2)cc1` it was 4.4; in that of `Cc1[nH]n(-c2ccc([N+](=O)[O-])cc2)c(=O)c1C=NCCN1CCN(C(=O)c2ccccc2F)CC1`, 4.48; in that of `CCC(=O)Nc1ccc(C(=O)Cn2ncc(Cl)c(Cl)c2=O)cc1`, -3.05 (active).

For the origin of these results see PubChem BioAssay AID1628 (Sanford-Burnham Center for Chemical Genomics, 2009).
